Screening results deposited in PubChem by several laboratories.
HSF-1 act: increases HSF-1 driven luciferase reporter signal | NIH3T3-HGL HSF-1 luciferase reporter, MG132, 8 h; 100% = twice DMSO control signal | AID 504408 | 300,000 tested, 1.7% active | activation, % at 9 µM;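 active = mean replicate activation of at least 50% with a set share of replicates each reaching 50%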
GAA850 FXN act: increases GAA850 frataxin promoter reporter activity; AID 540364; 360,000 tested, 0.56% active; HEK293 lucGAA850 FXN promoter luciferase reporter, 24 h; percent of 10 µM SAHA response; activation, % at 6 µM;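 active = activation above the average of all compounds screened plus 3 SD, cutoff fixed separately per campaign, cut at about 7.5% in these data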
AHR activator: human AHR activation | AHR-responsive luciferase reporter cells, luminescence | AID 2796 | activation, % at 5 µM | 320,000 tested, 2.5% active | P35869; in the data active = activation above about 47%
NR0B1 inh: inhibitors of human orphan nuclear receptor DAX1 (NR0B1). HEK293 Gal4-DAX1 luciferase reporter, luminescence. inhibition, % at 6.75 µM. 340,000 tested, 0.99% active;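 active = inhibition above the mean over all tested compounds plus 3 SD, cut at about 4.2% in these data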;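 also: inhibition shows as a rise in luminescence from relieved DAX1 repression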
Target sequence (P51843 207-470 limits assumed): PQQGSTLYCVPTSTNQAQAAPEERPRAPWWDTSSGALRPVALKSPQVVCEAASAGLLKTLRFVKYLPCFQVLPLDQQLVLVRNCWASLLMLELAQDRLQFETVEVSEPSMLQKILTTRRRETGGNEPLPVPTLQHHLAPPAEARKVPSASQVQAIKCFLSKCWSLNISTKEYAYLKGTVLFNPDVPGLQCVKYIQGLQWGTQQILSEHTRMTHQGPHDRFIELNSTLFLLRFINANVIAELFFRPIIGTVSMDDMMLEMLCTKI
HSF1 inh: HSF1 inhibition; NIH3T3-HGL HSE-luciferase, MG132-induced, luminescence 8 h; active compounds read low; activity change, negative = inhibition, % at 7.5 µM (by protocol); 300,000 tested, 0.77% active; AID 2098;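 active = more than half of replicate wells show activity change below -50%, luminescence cut by over half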;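 also: luciferase reports HSF-1 transcriptional activity via heat shock element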
Of the large screens only hits and unclear results are named; the others gave an inactive call. Hits are enriched below; roughly 5.4% of the tested compounds scored in any of these assays.

COc1ccc(C(CNC(=O)c2ccc(NS(=O)(=O)c3cccc([N+](=O)[O-])c3)cc2)N2CCOCC2)cc1 (centres undefined)	none
O=C(N/N=C/c1ccc(Sc2nc3ccccc3[nH]2)o1)c1ccncc1	none
COc1ccccc1CNC(=O)c1cc(C)nc2ccccc12	none
CCn1c2ccccc2c2nc3ccccc3nc21	GAA850 FXN act 9.3, AHR activator 90
CC(C)(C)OC(=O)C[C@@H]1C/C=C\C[C@H](CC(=O)NCCO)C(=O)NC[C@@H](c2ccccc2)OC1=O	none (no result: HSF-1 act, HSF1 inh)
N#Cc1ccc(OCC(=O)n2cc(C(=O)c3cc(Cl)cc(Cl)c3O)cn2)cc1	AHR activator 70 (no result: GAA850 FXN act, NR0B1 inh)
COc1ccc(-n2c(=S)[nH]c3cc(C(=O)NC4CCCCC4)ccc3c2=O)c(OC)c1	HSF-1 act 60
Cc1ccc(S(=O)(=O)CCC(=O)OCC(=O)NCc2ccc(Cl)cc2)cc1	none
O=C(CSc1nccc(=O)[nH]1)Nc1ccc2c(c1)OCCO2	NR0B1 inh 4.8
O=C(N/N=C/c1ccc(F)cc1)c1ccc(OCc2ccccc2)cc1	HSF1 inh -75
CCN1CCN(C(=O)c2ccc(CSc3ccc(C)cc3)cc2)CC1	none
CN1C/C(=C\c2ccc(N3CCOCC3)cc2)C(=O)/C(=C/c2ccc(N3CCOCC3)cc2)C1	HSF-1 act 132.8
Cc1ccc2nc3n(c(=O)c2c1)-c1ncccc1C(=O)NC3Cc1ccccc1 (centres undefined)	none (no result: HSF-1 act, AHR activator, HSF1 inh)
O=C(O)C[C@H]1c2cc(C(F)(F)F)ccc2S(=O)(=O)N1Cc1ccccc1	none
COc1cccc(C(=O)Oc2ccc(/C=N/Nc3ccc(C(=O)O)cc3)cc2OC)c1	none
O=C1CCCN1CCC1CCN(C(=O)Nc2ccccc2)CC1	HSF1 inh -68
CC(C)CCNC(=O)CCC(=O)NNc1nc2ccccc2c2nc(-c3ccccc3)nn12	none
O=C(CSc1ccc2ccccc2n1)c1ccccc1	AHR activator 68
CC[n+]1c(/C=C/c2cc([N+](=O)[O-])ccc2O)ccc2ccccc21	HSF1 inh -58
CN(CCc1ccccn1)C(=O)CCC1CCCN(C(=O)c2cccc(N(C)C)c2)C1 (centres undefined)	none
O=C1COc2ccc(C(=O)/C=C/c3ccccc3)cc2N1	HSF-1 act 53
CCc1ccccc1NC(=O)CCS(=O)(=O)c1ccc(OC)cc1	HSF1 inh -79
O=C(NCCc1ccc(F)cc1)c1cc(=O)c2ccccc2o1	none
O=C(COC(=O)c1cc(S(=O)(=O)Nc2ccccc2Cl)ccc1O)Nc1ccc(F)c(F)c1F	none (no result: HSF-1 act, HSF1 inh)
O=[N+]([O-])c1ccccc1/C=C/c1ccc2ccccc2n1	HSF-1 act 97.9, AHR activator 74.7, NR0B1 inh 7.1
CCOc1cccc2sc(N(CCN(C)C)C(=O)CCS(=O)(=O)c3ccccc3)nc12	none
O=S(=O)(Nc1ncnc2sc3c(c12)CCC3)c1cc(F)ccc1F	none
COc1ccc2ccccc2c1CN1CCN(C)CC1	NR0B1 inh 4.7
CC(C)CCc1c(O)nc(SCC(=O)N2CCCCCC2)[nH]c1=O	HSF1 inh -74
Cc1cc(/C=C2\SC(=O)N(C)C2=O)c(C)n1-c1ccc(S(N)(=O)=O)cc1	none
CCCCN1C(=O)c2ccc(C(=O)NCCN3C(=O)S/C(=C\c4cccnc4)C3=O)cc2C1=O	none
C/C(=N\NC(=O)c1c(Cl)c(C)nn1C)c1ccc(NC(=O)C2CCC2)cc1	none
CCn1c(CNc2ccc(Cl)cc2)nnc1SCC(=O)NCc1ccccc1	HSF-1 act 60
Cc1cc(NC(=O)C(C)C)ncc1NC(=O)c1ccco1	NR0B1 inh 5.9
CCCC1NC(=O)c2cccnc2-n2c1nc1ccc(OC)cc1c2=O (centres undefined)	none (no result: HSF-1 act, AHR activator, HSF1 inh)
CCOc1ccc(CCN2C(=S)N([C@@H](CC(C)C)CN3CCCC3CN3C(=S)NC[C@@H]3CC(C)C)C[C@@H]2Cc2ccccc2)cc1 (some centres undefined)	none (no result: HSF-1 act, AHR activator, HSF1 inh)
O=C1/C(=C/c2ccco2)CCC1C1CCCC1 (centres undefined)	HSF-1 act 61
COc1ccc(-c2csc(N3CCSCC3)n2)cc1	none
CC(/C=C/C=C/c1ccccc1)=N/NC(=O)c1ccc2c(c1)OCCO2	none
Cc1ccc2oc(=O)n(CCCOc3ccccc3)c2c1	HSF-1 act 59
COc1ccccc1C(CNc1nc(C(F)(F)F)nc2ccccc12)N(C)C (centres undefined)	none
CC(=O)Oc1ccc(C(=O)Nc2ccc(C3(C#N)CCCC3)cc2)cc1	AHR activator 59.8
CCN(C(=O)Cn1c(=O)oc2ccccc21)c1ccc(C)c(C)c1	none
CCNc1nc(NC(C)C)nc(SCCOc2ccc(C)cc2)n1	AHR activator 47
O=C1N=C(N2CCCCC2)S/C1=C\c1ccccc1F	NR0B1 inh 4.3
Cc1cc(/C=N/NC(=O)c2ccoc2C)cc(C)c1O	NR0B1 inh 4.8 (no result: HSF-1 act, AHR activator, HSF1 inh)
COc1ccc(OC)c(/C=N/NC(=O)c2cc(-c3ccc(C)o3)nc3ccccc23)c1	none
C/[N+]([O-])=C\C1C(=O)CC(C)(C)CC1=O	HSF1 inh -55
Cn1ncc(Cl)c1C(=O)N1CCOCC1	none
Cc1cccc(C)c1NC(=O)c1cccnc1	HSF1 inh -67
O=C(COC(=O)COc1cccc(Br)c1)Nc1c(Cl)cccc1Cl	HSF-1 act 54
O=C(Nc1nccs1)c1ccc(CSc2ccccc2)o1	HSF-1 act 63
Cc1ccc(OCc2ccc(C(=O)Nc3nccs3)o2)cc1	HSF-1 act 60
CCCCCn1c(Sc2nc3ccccc3s2)nc2c1c(=O)[nH]c(=O)n2C	HSF-1 act 58
Cc1sc2nc(SCC(=O)N3CCOCC3)[nH]c(=O)c2c1-c1ccccc1	AHR activator 49
Cn1c(CCN2CCN(c3ccccc3)CC2)nc2cc(NC(=O)c3ccco3)ccc21	HSF-1 act 128
Cc1c(N=NC2=C(O)CCCC2=O)c(=O)n(-c2ccccc2)n1C	AHR activator 51
CCC1=C(NCc2ccccc2)COC1=O	NR0B1 inh 4.3 (no result: HSF-1 act, AHR activator, HSF1 inh)
COc1ccc(F)cc1C(=O)C1CCCN(Cc2cccn2-c2ccccn2)C1 (centres undefined)	HSF1 inh -64
CNC(=O)NNC(=O)c1csc(-c2ccc(C(F)(F)F)cc2Cl)n1	none (no result: NR0B1 inh)
O=C(/C=C/c1ccc2c(c1)OCO2)c1ccccn1	HSF-1 act 60
COc1ccc(Cc2nnc(SCC(=O)Nc3ccc(N4CCOCC4)cc3)o2)cc1	HSF-1 act 61
Cc1ccc(NC(=O)c2ccco2)c(NC(=O)c2ccccc2)c1	none
O=S(=O)(CCc1nc2ccccc2s1)c1ccc(Cl)cc1	none
CC1(C)Cc2c(C#N)c(SCCC#N)nc(N3CCOCC3)c2CO1	HSF1 inh -61.3 (no result: AHR activator)
COc1cc(C(=O)NNC(=O)c2cc(S(=O)(=O)N(C)C)ccc2N2CCCC2)cc(OC)c1OC	none (no result: HSF-1 act, HSF1 inh)
CCc1nc2ccccc2c(=O)n1NC(=O)c1c(O)c2ccccc2[nH]c1=O	NR0B1 inh 4.9
Cc1ccc(S(=O)(=O)n2cccc2C)cc1	none (no result: NR0B1 inh)
O=C1CCC(=O)N1c1ccc(-c2nc3ccccc3s2)cc1	HSF1 inh -72
Nn1c(COc2ccc(Cl)cc2)nc2ccccc2c1=O	HSF-1 act 85.6
CCOCCCNc1ccc(N2C(=O)C3CCCCC3C2=O)cc1[N+](=O)[O-] (centres undefined)	none
O=C1OC(c2ccc(Br)cc2)=N/C1=C\N1CCCCC1	AHR activator 63.0
